# Source: PubChem
# DRD3 agonist – D3 dopamine receptor (human) agonism. P35462. D3R DiscoveRx beta-arrestin cells, luminescence, 90 min. max activation, %. actives 0.58% (n = 410,000). AID 652048; in the data active = max activation above about 30%; also: 0% is about no effect
# Target sequence (P35462 whole entry, looked up): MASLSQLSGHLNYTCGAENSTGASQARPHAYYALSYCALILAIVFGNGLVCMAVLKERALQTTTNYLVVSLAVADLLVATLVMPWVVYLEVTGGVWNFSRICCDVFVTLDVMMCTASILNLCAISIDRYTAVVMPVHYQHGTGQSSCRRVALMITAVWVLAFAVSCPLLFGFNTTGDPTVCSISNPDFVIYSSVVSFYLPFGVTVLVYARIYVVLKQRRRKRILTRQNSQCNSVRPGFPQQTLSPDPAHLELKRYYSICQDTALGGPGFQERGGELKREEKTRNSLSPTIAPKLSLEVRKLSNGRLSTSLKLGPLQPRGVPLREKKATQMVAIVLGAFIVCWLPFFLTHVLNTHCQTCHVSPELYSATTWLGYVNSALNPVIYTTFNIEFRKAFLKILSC
#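 Cells at 1500/well, incubated overnight, then treated with pinned compounds (dopamine as control) for 90 min at 37 degrees C. DiscoveRx reagent added for 30 - 60 minutes at room temperature; luminescence read.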
# DRD3 antagonist – antagonists of human D3 dopamine receptor | actives 2.5% (n = 360,000) | D3R cells, DiscoveRx beta-arrestin luminescence, antagonist mode; active compounds read low | max response, negative = inhibition, % | P35462 | AID 652054; in the data active = max response below about -50%; inconclusive = no clear call, values can overlap the other calls; also: % is scaled to controls: 0 for no effect and ±100 for the full control effect
#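 Cells expressing the human receptor were seeded at 1500 cells/well, incubated overnight at 37 degrees C in 5% CO2, then exposed to library compounds with dopamine controls for 90 minutes at 37 degrees C before luminescent detection.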
# Nrf2 ARE act – activates Nrf2 signaling; actives 0.31% (n = 410,000); AREc32 ARE-luciferase reporter (MCF7-derived line), luminescence, 24 h; AID 624171; Potency, µM (titrated, usually from 46.1 µM), without a hit: at the highest dose activation, hits mostly activators; also: potency is read from the fitted curve at half-maximal effect; % of control where 0% means no effect; nearly all actives have a fitted effect of over 65% in size
#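 ARE-driven firefly luciferase activity in AREc32 cells measured after a 24 hr compound exposure at 37 deg C, using Steady-Glo reagent and a 30 min room-temperature hold.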
# Glioma ERSR ind – ER stress response induction in glioma | U87-MG GRP78 promoter luciferase reporter, 16 h | Potency, µM, for inactives: top-dose activation, usual class: activators | actives 0.02% (n = 420,000); also: potency is read from the fitted curve at half-maximal effect; series mostly up to about 76 µM; % of control where 0% means no effect; nearly all actives have a fitted effect of over 35% in size
#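 ERSR induction read as luciferase luminescence (Bright-Glo, 10 min at room temperature) in stably transfected human U87-MG glioma cells exposed to compounds for 16 h, using GRP78 as sensor.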
# Starred values were filed as active, the others as inactive; ? = inconclusive; . = no result given. This is a sample that favours compounds with a hit; in the whole collection about 3% have one here. Unless noted, calls follow the shape of the dose curve; as a rule, active = well fitted curve in the direction sought with a large enough effect; inconclusive = small, poorly fitted or top-dose-only effect, or another doubt; inactive = no such curve, though single readings can be large; an effect the other way counts as inactive or inconclusive.
SMILES,DRD3 agonist,DRD3 antagonist,Nrf2 ARE act,Glioma ERSR ind
C=C1C(=O)O[C@@H]2C[C@@H](C)[C@@H]3C=CC(=O)[C@@]3(C)[C@@H](O)[C@H]12,-75,-102*,-3%,-4%
C[N+]1(CCF)[C@@H]2CC[C@@H]1CC(OC(=O)C(O)(c1ccccc1)c1ccccc1)C2 (stereo partly drawn),.,.,.,-3%
CN(C)CCCCCCN(C)C (tested in a mixture with another compound),8,.,.,.
Oc1cc2c(cc1O)[C@H]1c3ccccc3CN[C@H]1CC2,.,.,.,-7%
CCC(=O)OC1[C@@H](N2CCCCC2)C[C@H]2[C@@H]3CC[C@H]4C[C@H](OC(C)=O)[C@@H](N5CCCCC5)C[C@]4(C)[C@H]3CC[C@]12C (stereo partly drawn),.,.,.,14%
CNCCc1ccc(O)c(O)c1,116*,15,8%,-1%
c1ccc(CN2CCNCC2)cc1,-8,.,.,-4%
C#CCN1CC(=O)N(COC(=O)C2C(C=C(C)C)C2(C)C)C1=O (stereo not drawn),4,.,.,.
O=c1[nH]c2ccccc2n1C1CCN(Cc2ccc(-c3nc4ccccc4nc3-c3ccccc3)cc2)CC1,-16,-92*,0%,.
ClCCN(CCCl)c1ccc(/C=C/c2ccnc3ccccc23)cc1,.,.,.,3%
CCCCCn1c(N)c(C(=O)NCc2cccs2)c2nc3ccccc3nc21,16,12,-1%,-2%
CCn1nc(/C=C/c2ccccc2)nc2c(=O)n(C)c(=O)nc1-2,-10,?,-3%,-12%
C[C@@H](N)C(=O)c1ccccc1,-4,.,.,.
c1ccc(CN2CCN(Cc3ccc4c(c3)OCCO4)CC2)cc1,-15,-76*,0%,0%
CCc1cc(OC)c(CC(C)N)cc1OC (stereo not drawn),.,.,.,-3%
O=C(c1ccc2c(c1)OCO2)C1CCCN(CC2CCCCC2)C1 (stereo not drawn),-26,-83*,-1%,-4%
COc1cc(OC)c(OC)cc1CN1CCN(C(=O)COc2ccc3ccccc3c2)CC1,-20,0,2%,-1%
CCOC(=O)[C@]12Cc3cc(OC)ccc3[C@H]1N(C1CCCCC1)C(=O)c1cc(OC)ccc12,-7,?,-4%,.
O=C([O-])c1ccc(-[n+]2c(-c3ccccc3)cc(-c3ccccc3)cc2-c2ccccc2)cc1,55*,-15,-1%,1%
CCCN(CCC)C1CCc2ccc(O)cc2C1 (stereo not drawn),122*,.,0%,-2%
Cc1ccc(N2CCN(CCc3ccccc3)CC2)cc1,-45,-66*,-1%,-2%
CCC(=NCc1cc(OC)cc(OC)c1)c1c(O)n(C)c(=O)n(C)c1=O,39*,57,0%,-4%
CC1CCN(CC#CCOc2ccc(Cl)cc2)CC1,-26,-105*,0%,0%
Nc1c(C(=O)NCc2ccco2)c2nc3ccccc3nc2n1Cc1ccc(F)cc1,-5,-14,18µM*,-4%
CN(C(=O)c1ccco1)C1(c2ccccc2Cl)CCCCC1=O (stereo not drawn),-12,-53*,-1%,-2%
SMILES,DRD3 agonist,DRD3 antagonist,Nrf2 ARE act,Glioma ERSR ind
CC(C)C[C@H](CN)CC(=O)O,2,.,.,.
COc1ccc(N2CCN(Cc3nc4ccccc4[nH]3)CC2)cc1,-3,5,3%,2%
Cc1ccc(Cl)cc1NC(=O)Cn1c(=O)oc2cc(S(=O)(=O)N3CCCCCC3)ccc21,6,.,-1%,?
Cc1ccc2c(c1)[C@]13CCCC[C@@H]1[C@@H](C2)N(C)CC3,.,.,.,-3%
CCC(=NCCc1c[nH]c2ccccc12)c1c(O)n(C)c(=O)n(C)c1=O,65*,29,3%,2%
c1ccc2c(N3CCNCC3)nsc2c1,-11,-70*,6%,-8%
COc1ccc(OC)c(C[C@H](C)N)c1,9,.,.,-3%
CC(=O)C1C(N2CC2)CC2C3CC=C4CC(O)CCC4(C)C3CCC21C (stereo not drawn),-13,?,9%,6%
Cc1cc(C)cc(-n2c(C)cc(/C=C3\C(=O)NC(=O)N(C)C3=O)c2C)c1,-11,-65*,-1%,-4%
